According to PubChem BioAssay AID2410 (Southern Research Specialized Biocontainment Screening …, 2010):
Among all 2,500 compounds or so, about 2,100 (84%) were called active.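 Rule for the calls: active = toxic compounds, whose cell viability fell below 70% of untreated control cells; inactive = the rest.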 The set was probably picked from earlier hits. These entries were drawn from the full list. Results with a measured potency or affinity are listed apart.

Experiment: HEp-2 cell cytotoxicity, dose response, cytotoxicity control for RSV inhibitor project, HTS (AID 2410);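 note: cells exposed to compound for six days before readout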
Conditions: HEp-2 viability, luminescence, cytotoxicity counter-screen; series mostly up to 50 µM
For `CCOC(=O)c1sc2nc(C)[nH]c(=O)c2c1C`, the outcome was “inactive”. In the case of `CCOC(=O)c1sc2nc(COC(=O)c3c(F)cccc3F)[nH]c(=O)c2c1C`, the outcome is reported as “inactive”. In the case of `Cc1nn(Cc2ccc(F)cc2)c(C)c1NC(=O)c1cnn2c1NC(c1ccccc1)CC2C(F)(F)F` (configuration not stated), the outcome is reported as “inactive”. In the case of `CCN(c1cc(C)cc(C)c1)S(=O)(=O)c1nnc(NC(=O)C(C)C)s1`, the outcome is reported as “inactive”. For `Cc1ccc(S(=O)(=O)N2CCN(C)CC2)cc1-c1nnc2c3ccccc3c(C)nn12`, the outcome was “inactive”. In the case of `O=C(c1ccc(Br)o1)N1CCN(c2ccc3nnc(-c4ccccc4)n3n2)CC1`, the outcome is reported as “inactive”. In the case of `COc1ccc(C(=O)O/N=C2\C(=O)N(C)c3ccccc32)cc1`, the outcome is reported as “inactive”. With `N#Cc1cc(Cl)c(N2CCOCC2)cc1C#N` the outcome was “inactive”. For `O=C(O)CSc1cn(Cc2ccccc2)c2ccccc12`, the outcome was “inactive”. For `O=C(Nc1cc(Cl)cc(Cl)c1)c1ccc(Cn2c(=O)[nH]c3ccsc3c2=O)cc1`, the outcome was “inactive”. With `CC1CCN(C(=O)Cn2c(=O)n(-c3ccc(F)cc3)c(=O)c3sccc32)CC1` the outcome was “inactive”. With `COc1ccc(S(=O)(=O)NC(C)(C)C)cc1-c1nnc2c3ccccc3c(C)nn12` the outcome was “inactive”. For `O=C1c2cccnc2C(Nc2ccc(Cl)cc2)N1Cc1cccs1` (configuration not stated), the outcome was “inactive”. In the case of `Cn1ncc(Cl)c1C(=O)Nc1ccc(Cl)cn1`, the outcome is reported as “inactive”. For `O=C(Nc1ccc2c(c1)CCC2)c1ccc(F)cc1`, the outcome was “inactive”. With `COc1ccccc1C(=O)NCCNc1nc2cc(C)cc(C)c2cc1C#N` the outcome was “inactive”. In the case of `CN(C)c1ccc(C2CC(c3cccc(NS(C)(=O)=O)c3)=NN2C(=O)c2ccccc2)cc1` (configuration not stated), the outcome is reported as “inactive”. With `CCc1cccc2c(C(=O)COC(=O)c3ccccc3)c[nH]c12` the outcome was “inactive”. In the case of `CCc1nn(CCCC(=O)NCc2ccccc2Br)c(=O)c2cc3occc3n12`, the outcome is reported as “inactive”. With `Cc1ccc(CNc2ccc([N+](=O)[O-])cc2C(N)=O)cc1` the outcome was “inactive”. With `CC(C)Cc1nc2n[nH]c(N)c2c2c1CCC2` the outcome was “inactive”. With `COc1ccc(CN2C(=O)c3cccnc3C2Nc2cc(Cl)c(OC)cc2OC)cc1` (configuration not stated) the outcome was “inactive”. With `CC(Oc1ccccc1F)C(=O)Nc1ccc2ccccc2c1` (configuration not stated) the outcome was “inactive”. In the case of `COc1cc(OC)cc(C(=O)NCCNc2nc3cc(C)cc(C)c3cc2C#N)c1`, the outcome is reported as “inactive”. In the case of `O=C1c2cccnc2C(Nc2ccccc2)N1Cc1ccco1` (configuration not stated), the outcome is reported as “inactive”. For `Cc1cc(C)c2c(c1)c(C)cc1nnc(SCC(=O)NCc3ccco3)n12`, the outcome was “inactive”. In the case of `CS(=O)(=O)N1CCC(Oc2ccccc2C(=O)N2CCN(CC3CC3)CC2)CC1`, the outcome is reported as “inactive”. In the case of `COc1ccc(NC2c3ccccc3C(=O)N2Cc2ccccc2Cl)cc1OC` (configuration not stated), the outcome is reported as “inactive”. For `COc1cc(NC2c3ccccc3C(=O)N2Cc2ccc3c(c2)OCO3)cc(OC)c1OC` (configuration not stated), the outcome was “inactive”. In the case of `CCN(CC)S(=O)(=O)c1cc(C(=O)c2nccn2C)ccc1Cl`, the outcome is reported as “inactive”. In the case of `Cc1ccc(C2C3CSCC=C3C(C#N)=C(N)C2(C#N)C#N)cc1` (configuration not stated), the outcome is reported as “inactive”. With `O=C(CSc1ccc2ccccc2c1)NC1CCCc2ccccc21` (configuration not stated) the outcome was “inactive”. For `CCC1CCc2c(sc(NC(C)=O)c2C#N)C1` (configuration not stated), the outcome was “inactive”. For `COCCNC(=S)N1CCc2cc(OC)c(OC)cc2C1COc1cc(C)cc(C)c1` (configuration not stated), the outcome was “inactive”. With `Cc1c(-c2ccccc2)c(=O)oc2ccc(O)cc12` the outcome was “inactive”. For `O=C(CCn1c(=O)c2sccc2n(Cc2cc(=O)n3ccccc3n2)c1=O)NCc1ccco1`, the outcome was “inactive”. In the case of `O=C(CCCn1c(=O)c2sccc2n(Cc2cc(=O)n3ccccc3n2)c1=O)NCc1ccco1`, the outcome is reported as “inactive”. In the case of `CCOC(=O)c1cc(CC)sc1NC(=O)c1ccc2c(c1)OCCO2`, the outcome is reported as “inactive”. For `CCC(CC)NC(=O)COC(=O)c1ccc(NS(=O)(=O)c2ccc3c(c2)OCCO3)cc1`, the outcome was “inactive”. For `Cc1cccc(Nc2nc(OCC#N)nc(N(C)C)n2)c1`, the outcome was “inactive”. With `Cc1ccc(S(=O)(=O)N2CCN(CCO)CC2)cc1-c1nnc2c3ccccc3c(C)nn12` the outcome was “inactive”. In the case of `Cc1ccnc(NS(=O)(=O)c2ccc(NC(=O)Cc3ccccc3)cc2)n1`, the outcome is reported as “inactive”. With `Cc1ccc(C2=NN(C(=O)COc3ncnc4ccccc34)C(c3ccco3)C2)cc1` (configuration not stated) the outcome was “inactive”. In the case of `O=C1CN2C(=Nc3ccc(Cl)cc3C2c2ccccc2)CN1` (configuration not stated), the outcome is reported as “inactive”. For `O=C1CC(Sc2nnc(-c3ccccc3)o2)C(=O)N1c1ccccc1` (configuration not stated), the outcome was “inactive”. For `CN(CCO)c1nc(N)c2c(N)nc3c(c2c1C#N)CC(=O)N3Cc1cccs1`, the outcome was “inactive”. In the case of `Clc1cccc(Nc2ncnc3c2cnn3-c2ccccc2)c1`, the outcome is reported as “inactive”. For `CCOc1ccc2nc(NC(=O)Cc3cccs3)sc2c1`, the outcome was “inactive”. With `Cc1ccc2nc(NC(=O)CCn3c(=O)sc4ccccc43)sc2c1` the outcome was “inactive”. With `COc1cc(NC2c3ncccc3C(=O)N2Cc2ccco2)cc(OC)c1OC` (configuration not stated) the outcome was “inactive”. With `Cc1ccc(-n2nc3c(=O)n(CCCC(=O)NCC(C)c4ccccc4)nc(C)c3c2C)cc1` (configuration not stated) the outcome was “inactive”. For `CC(C(=O)N=Nc1c(O)[nH]c2ccccc12)n1cnc2ccccc2c1=O` (configuration not stated), the outcome was “inactive”. For `CCOC(=O)Cc1nnc(Nc2ccc(C)cc2)c2ccccc12`, the outcome was “inactive”. With `COC(=O)c1c(NC(NC(=O)C(C)(C)C)C(Cl)(Cl)Cl)sc2c1CCC2` (configuration not stated) the outcome was “inactive”. In the case of `Cc1ccc(OCc2ccc(Br)cc2)c([N+](=O)[O-])n1`, the outcome is reported as “inactive”. In the case of `COc1ccc(CNC(=O)CCCn2nc(C)c3c(C)n(-c4ccc(C)cc4)nc3c2=O)cc1`, the outcome is reported as “inactive”. For `O=C(CSc1nc2nc3c(cc2c(=O)n1-c1ccccc1)CCCC3)Nc1cccc2ccccc12`, the outcome was “inactive”. With `Nc1c2c(nc3sc4c(c13)CCCC4)-c1ccccc1CC2` the outcome was “inactive”. In the case of `Cc1noc(C)c1C(=O)OC(C)C(=O)Nc1ccc(S(=O)(=O)NC(C)C)cc1` (configuration not stated), the outcome is reported as “inactive”. In the case of `CCCCc1cc(=O)oc2c3c(cc(OCC(=O)N4CCC[C@H]4C(=O)O)c12)OC(C)(C)CC3`, the outcome is reported as “inactive”. For `Cc1cc(C)c2c(n1)sc1c(N3CCCCC3)ncnc12`, the outcome was “inactive”. In the case of `COc1ccc(Cl)cc1NS(=O)(=O)c1c(C)[nH]c(C)c1C(=O)N1CCCCC1`, the outcome is reported as “inactive”. With `COc1ccc(N(CC(=O)NC2CCCC2)C(=O)c2ccc(C)s2)c(OC)c1` the outcome was “inactive”. For `CCCc1c(C(=O)Nc2ccc(C(F)(F)F)cc2)cnn1-c1ccccc1`, the outcome was “inactive”. For `Cc1cc(C)c(C)c(C(=O)CSc2nnc(-c3ccc4[nH]c(C)c(C)c4c3)o2)c1C`, the outcome was “inactive”. In the case of `Cc1c(NC(=O)CN2C(=O)c3ccccc3C2=O)c(=O)n(-c2ccccc2)n1C`, the outcome is reported as “inactive”. For `COc1ccc(S(=O)(=O)NCc2ccco2)cc1-c1nnc2c3ccccc3c(C)nn12`, the outcome was “inactive”. In the case of `C/C(N)=C(/C#N)C(=O)COC(=O)CNS(=O)(=O)c1ccc2ccccc2c1`, the outcome is reported as “inactive”. In the case of `O=c1cc(-c2ccc(O)c(O)c2)oc2c(C3O[C@H](CO)[C@@H](O)[C@H](O)[C@H]3O)c(O)cc(O)c12` (some centres not stated), the outcome is reported as “inactive”. With `COc1ccc(OC)c(-c2nc3c(C)n[nH]c(=O)c3[nH]2)c1` the outcome was “inactive”. With `COc1ccc2c(CC(=O)Nc3ccc(OC)c(NS(=O)(=O)c4ccc(F)cc4)c3)coc2c1` the outcome was “inactive”. In the case of `COc1ccc(C(C)=O)cc1COc1ncnc2ccccc12`, the outcome is reported as “inactive”. With `Cc1ccc(-c2n[nH]c(=S)n2/N=C/c2ccncc2)cc1` the outcome was “inactive”. For `COCCNC(=O)c1cc2c(s1)-c1ccc(Cl)cc1SC2`, the outcome was “inactive”. With `Clc1ccc(Nc2ccc3ccccc3n2)cc1` the outcome was “inactive”. For `Cc1cc2cc(C)c(NCCNC(=O)c3ccccc3F)nc2cc1C`, the outcome was “inactive”. For `O=C(NC1=NCCS1)c1ccc(-c2ccc(Cl)cc2)o1`, the outcome was “inactive”. For `CCOC(=O)N1CCN(C(=O)CSc2nnc(-c3ccc(C)c(C)c3)o2)CC1`, the outcome was “inactive”. For `O/N=C/c1ccccc1OCc1ccc(Cl)cc1`, the outcome was “inactive”. For `O=C(O)c1nn(CCOc2c(Cl)cccc2Cl)c(=O)c2ccccc12`, the outcome was “inactive”. With `O=C(Nc1ccc(Cl)cc1Cl)C1=Cc2ccccc2OC1` the outcome was “inactive”. In the case of `COc1ccc(C(=O)Nc2cccc3c2CCCC3)c(OC)c1`, the outcome is reported as “inactive”. For `O=C(O)c1ccc(N/N=C/c2cc(Br)cs2)cc1`, the outcome was “inactive”. In the case of `CCOc1ccc(NC(=O)c2csc3c2CCCC3)cc1`, the outcome is reported as “inactive”. For `CCOc1cccc(C(=O)Nc2ccc(NC(=O)c3ccccc3)c(C)c2)c1`, the outcome was “inactive”. In the case of `COc1ccc(CCNC(=O)c2ccc(N(C)S(=O)(=O)c3ccc(C)cc3)cc2)cc1`, the outcome is reported as “inactive”. With `COc1ccc2[nH]cc(C(=O)CN3CCN(C4CCCCC4)CC3)c2c1` the outcome was “inactive”. In the case of `CC1(C)Cc2cccc(C(=O)Nc3ccc(F)cc3F)c2O1`, the outcome is reported as “inactive”. In the case of `O=C1c2ccccc2C(=O)N1CC1c2ccccc2CCN1C(=O)C1CCCCC1` (configuration not stated), the outcome is reported as “inactive”. With `O=c1c2ccccc2nc(/C=C/c2ccc(Br)cc2)n1CCCO` the outcome was “inactive”. In the case of `CC(=O)N1CCN(C2=NC(=O)/C(=C/c3ccc(OS(=O)(=O)c4ccccc4)cc3)S2)CC1`, the outcome is reported as “inactive”. For `CCn1nc(NC(=O)c2ccccc2)c2cc3cccc(C)c3nc21`, the outcome was “inactive”. In the case of `N#Cc1c(-c2c(Cl)cccc2Cl)noc1/C=C/Nc1ccc(C(=O)O)cc1`, the outcome is reported as “inactive”. In the case of `Cc1csc2c(=O)sc(NC(=O)c3ccc(F)cc3)nc12`, the outcome is reported as “inactive”. With `Cc1[nH]c2ccccc2c1/C=N/Nc1ccc([N+](=O)[O-])cc1` the outcome was “inactive”. In the case of `Cc1ccc(-c2nc(-c3cccnc3)no2)c(C)c1`, the outcome is reported as “inactive”. With `COc1ccc2nc(/C=N/NC(=O)[C@H](C)NC(=O)OC(C)(C)C)ccc2c1` the outcome was “inactive”. In the case of `CC(=O)Nc1cccc(-c2csc(Nc3cccc(C)n3)n2)c1`, the outcome is reported as “inactive”. For `CCOC(=O)c1cccc(NC(=O)Nc2cc(OC)ccc2OC)c1`, the outcome was “inactive”. For `N=C1SCC(=O)N1c1nc(-c2ccccc2)cs1`, the outcome was “inactive”. With `CS(=O)(=O)c1ccccc1C(=O)Nc1ccc(-c2nc3ccccc3o2)cc1` the outcome was “inactive”. With `CSc1nnc(-c2ccc(Cl)cc2Cl)o1` the outcome was “inactive”. With `CCOc1ccc2nc3c(cc2c1)CN(CCCO)C(=NCCOC)S3` the outcome was “inactive”. For `O=[N+]([O-])c1ccc2c(c1)nnn2-c1ccccc1`, the outcome was “inactive”. In the case of `CCN(CC)c1nc(Nc2ccc(Cl)cc2)nc(OCC#N)n1`, the outcome is reported as “inactive”. With `Cn1c(=NC(=O)C2CC2)sc2cc(F)cc(F)c21` the outcome was “inactive”. In the case of `COC(=O)c1ccc2[nH]ccc2c1`, the outcome is reported as “inactive”.
